Screens deposited in PubChem by National Center for Advancing Translational Sciences (NCATS).
Shown are actives, neighbours in structure and some others; about 2.5% of the full set was active somewhere.
Pol kappa inh = DNA polymerase kappa (human) inhibition; Potency, µM (top dose mostly 107 µM), for inactives: at the highest dose activity, negative = inhibition, actives largely listed as inhibitors; hit rate 0.53% among 400,000; purified Pol kappa, fluorescent DNA synthesis assay, 10 min; Q9UBT6; AID 588579; note: % is set by controls: 0 for no effect and ±100 for the full control effect
Target sequence (Q9UBT6 whole entry, looked up): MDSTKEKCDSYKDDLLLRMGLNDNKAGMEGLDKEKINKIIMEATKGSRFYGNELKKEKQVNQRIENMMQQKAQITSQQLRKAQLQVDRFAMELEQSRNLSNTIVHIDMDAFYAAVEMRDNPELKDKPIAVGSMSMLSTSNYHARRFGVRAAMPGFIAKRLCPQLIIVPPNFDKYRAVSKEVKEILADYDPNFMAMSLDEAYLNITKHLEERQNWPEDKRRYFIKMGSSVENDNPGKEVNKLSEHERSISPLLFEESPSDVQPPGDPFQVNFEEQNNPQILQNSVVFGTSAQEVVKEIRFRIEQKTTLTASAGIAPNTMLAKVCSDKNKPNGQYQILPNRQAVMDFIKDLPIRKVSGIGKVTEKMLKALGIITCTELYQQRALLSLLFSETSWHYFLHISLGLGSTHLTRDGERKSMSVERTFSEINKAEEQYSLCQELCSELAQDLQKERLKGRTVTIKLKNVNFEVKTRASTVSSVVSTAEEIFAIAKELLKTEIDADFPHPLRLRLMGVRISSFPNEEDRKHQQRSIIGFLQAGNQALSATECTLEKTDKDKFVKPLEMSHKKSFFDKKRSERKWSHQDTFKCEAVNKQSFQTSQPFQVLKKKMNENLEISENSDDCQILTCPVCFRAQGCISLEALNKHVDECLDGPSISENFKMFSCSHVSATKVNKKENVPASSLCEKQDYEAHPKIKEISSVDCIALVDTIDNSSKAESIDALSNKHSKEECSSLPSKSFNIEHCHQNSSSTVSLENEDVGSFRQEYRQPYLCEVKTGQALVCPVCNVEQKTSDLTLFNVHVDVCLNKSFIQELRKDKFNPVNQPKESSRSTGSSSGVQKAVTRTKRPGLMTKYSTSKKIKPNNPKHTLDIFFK
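Activity was followed as the change in fluorescence between reads at 0 and 10 min after starting the reaction with 50 nM substrate. Beforehand, 10 nM polymerase had been preincubated with compound for 15 min at room temperature.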
APEX1 inh = blocks human APE1 abasic DNA cleavage | Potency, µM (series often up to 65.8 µM), for inactives: at the highest dose activity change, negative = inhibition, actives largely listed as inhibitors | hit rate 0.35% among 350,000 | AID 2517 | P27695 | recombinant APE1, TAMRA/BHQ-2 abasic DNA cleavage fluorescence;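 note: plate controls were vehicle for no effect and reference inhibitor for full effect; nearly all actives have a fitted effect of over 55% in size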
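APE1 at 0.75 nM final was preincubated with compound 15 min at room temperature, then 50 nM double-stranded THF abasic-site substrate (5'-TAMRA/3'-BHQ-2) was added. Fluorescence (ex 525/em 598 nm) was read kinetically; third-minus-first read gave activity.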
L3MBTL1 inh = L3MBTL1 (human) inhibition; Q9Y468; AlphaScreen L3MBTL1–H3K9me1 peptide binding; Potency, µM (titrated, usually from 57.1 µM), for inactives: at the top dose activity, negative = inhibition, most hits filed as inhibitors; hit rate 0.66% among 230,000; AID 485360; note: % is set by controls: 0 for no effect and ±100 for the full control effect; nearly all actives have a fitted effect of over 60% in size
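L3MBTL1 50 nM + b-AHA-H3(1-15)K9me1 75 nM, 30 min RT; compound added, 30 min RT; streptavidin donor/Ni-chelate acceptor beads 10 ug/mL each final, 30 min RT dark; AlphaScreen read.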
POLI inh = inhibitors of human DNA polymerase iota. Q9UNA4. Potency, µM (titrated, usually from 115 µM), for the others: at the highest dose activity, negative = inhibition, hits mostly inhibitors. hit rate 1% among 390,000. Pol iota fluorescent replication assay, 10 min. AID 588590
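Fluorescent replication assay read twice, at 0 min and 10 min after adding 50 nM (final) substrate. Enzyme (10 nM) and compounds were first incubated 15 min at room temperature; enzyme-free buffer wells were negative controls.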
POLH inh = DNA polymerase eta (human) inhibition. Q9Y253. recombinant Pol eta, fluorescent DNA replication assay. Potency, µM (series often up to 114 µM), inactives show at the top dose activity change, negative = inhibition, hits mostly inhibitors. hit rate 1.2% among 390,000; note: % is set by controls: 0 for no effect and ±100 for the full control effect
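Fluorescent replication assay: 50 nM final substrate added after a 15 min room-temperature compound preincubation with 10 nM enzyme. Signal taken at 0 min and again at 10 min.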
POLB inh = blocks human DNA polymerase beta activity | P06746 | Pol beta primer extension/strand displacement, fluorescence kinetic | Potency, µM (titrated, usually from 114 µM), for inactives: at the highest dose activity change, negative = inhibition, usual class: inhibitors | hit rate 1.3% among 340,000 | AID 485314; note: % is set by controls: 0 for no effect and ±100 for the full control effect
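10 nM enzyme + cpd, 15 min RT; start with substrate 50 nM final; read 0 min and after 10 min RT. Corrected, normalized data; 4-parameter Hill curve fit.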
Starred values were filed as active, the others as inactive; ? = inconclusive; · = not tested or not shown; ! = repeats disagree; [ ] = dose if it differs, or a comment. Calls come from the whole dose curve; as a rule, active = well fitted curve in the direction sought with a large enough effect; inconclusive = small, poorly fitted or top-dose-only effect, or another doubt; inactive = no such curve, though single readings can be large; an effect the other way counts as inactive or inconclusive. Potency is the fitted concentration of half-maximal effect.

SMILES	Pol kappa inh	APEX1 inh	L3MBTL1 inh	POLI inh	POLH inh	POLB inh
Cc1ccc(-c2nc3ccccc3s2)cc1NC(=S)NC(=O)/C=C/c1ccco1	-7%	-4%	0%	?	20µM*	?
O=C(C[N+]12CCCc3cccc(c31)CCC2)c1ccccc1	-9%	·	·	15%	·	·
COc1ccccc1C(=O)NC(=O)CSc1nnc(N)s1	-30%	7%	-7%	?	79µM*	·
CCc1ccc2oc(C(=O)N(Cc3ccc(N(C)C)cc3)Cc3ccco3)c(C)c2c1	-5%	·	·	-9%	·	-13%
Cc1ccc(NC(=O)c2cc(-c3ccc(C)c(C)c3O)n[nH]2)cc1C	-18%	31%	·	32%	0%	?
O=S(=O)(O)c1ccc(O)cc1	-8%[60.1 µM]	·	·	·	·	·
CCOc1ccc(CCNC(=O)c2cn(C)c3ccc(S(=O)(=O)N4CCCCC4)cc3c2=O)cc1OCC	-5%	·	·	79µM*	-13%	?
N#Cc1c(NC(=O)c2ccc([N+](=O)[O-])o2)sc2c1CCC2	?	-10%	·	?	?	20µM*
O=C(Nc1ccc2c(c1)C(=O)c1ccccc1-2)c1ccccc1	-2%	·	·	-10%	-22%	·
CCOC(=O)c1cccc(-c2ccc(C=O)o2)c1	-19%	-3%	-14%	1%	-18%	?
O=C(Nc1ccc(S(=O)(=O)Nc2ncccn2)cc1)c1nn(Cc2ccccc2)c(=O)c2ccccc12	-19%	8%	·	?	79µM*	?
O=C(Cc1cccs1)N[C@@H]1C(=O)N2C(C(=O)[O-])=C(C[n+]3ccccc3)CS[C@H]12	·	28µM*	·	·	·	·
COc1ccc(N=Cc2oc3ccc4ccccc4c3c2O)cc1	-29%	?	27%	?	-27%	11µM*
COc1ccc(NC(=O)C2CC(c3c(F)cccc3Cl)=NO2)cc1OC (configuration not stated)	6%	20%	-2%[2.29 µM]	26%	89µM*	5%
Cc1ccn2c(=O)nc(SCC(=O)Nc3ccc4c(c3)OCCO4)nc2c1	-11%	19%	?	56µM*	?	·
Cn1c(=O)c2[nH]c(N=NNc3ccccc3F)nc2n(C)c1=O	3%	-1%	5%	25µM*	-17%	-3%
COc1cc(/C=N/NC(=O)c2ccc(Cl)c(S(N)(=O)=O)c2)ccc1OCC(N)=O	?	-2%	0%	?	?	?
COc1ccc(-c2nc3c(c(SCC(=O)Nc4cccc(O)c4)n2)Cc2c(CO)cnc(C)c2O3)cc1	79µM*!	36%	·	6.3µM*	20µM*	1.6µM*!
O=C(Cn1c2ccccc2c(=O)c2ccccc21)N/N=C/c1ccc(N2CCCC2)c([N+](=O)[O-])c1	-29%	-2%	-7%	31%	?	9%
COc1cc(/C=N/NC(=O)c2ccc(CSc3nc4ccccc4[nH]3)cc2)cc(OC)c1OC	?	2%	-4%	?	?	10µM*
N#Cc1ccc(/C=C2\C=Cc3ccccc32)cc1	-3%	·	·	-8%	·	·
O=C(Nc1nc2c(F)cccc2s1)c1ccc([N+](=O)[O-])o1	-19%	6%	30%	-28%	5%	6%
Cc1ccc(C(=O)C2=C(O)C(=O)N(Cc3ccco3)C2c2cccc(Br)c2)o1 (configuration not stated)	-2%	43%	·	103%	-6%	79µM*
Cc1ccc(-c2cc(C(=O)N/N=C/c3ccccc3)n[nH]2)o1	0%	40%	·	12%	-2%	?
Oc1ccccc1C=NC1=NN(c2cccc(C(F)(F)F)c2)CC1	-11%	2%	?	29%	-20%	-18%
SMILES	Pol kappa inh	APEX1 inh	L3MBTL1 inh	POLI inh	POLH inh	POLB inh
COc1ccccc1C(=O)Nc1nnc(SCc2cc(=O)c3cc(Cl)ccc3[nH]2)s1	-7%[60.1 µM]	·	·	-22%	-8%	4µM*
COc1ccc(CNc2cc(-c3ccoc3)ncn2)c(OC)c1	-6%[60.1 µM]	-4%	·	·	·	·
O=C(C[n+]1csc2ccccc21)c1ccc(O)c(O)c1	25µM*	·	·	14µM*	·	·
COc1ccc(NC(=O)C2CCN(S(=O)(=O)c3c(C)noc3/C=C/c3cccs3)CC2)cc1	0%	·	·	6%	-9%	2%
CC(=O)Nc1cccc(-c2nc3ccc(NC(C)=O)cc3[nH]2)c1	?	-8%	14%	?	?	45µM*
CC(=O)N(/N=C1\Sc2ccccc2C1=O)c1cccc(C)c1	1%	5%	-18%	?	20µM*	-2%
CN(C)c1ccc(-c2nc(-c3ccncc3)no2)cc1[N+](=O)[O-]	-10%	·	·	-24%	3%	-14%
N#C/C(=C\c1ccc2c(c1)OCO2)C(N)=S	0%	10%	-4%	?	-1%	34%
CO[C@@]1(NC(=O)Cc2cccs2)C(=O)N2C(C(=O)O)=C(COC(N)=O)CS[C@@H]21	?	?	?	?	?	13µM*
CN(C)CCc1cc2c(c3c1ccc1ccccc13)OCO2	?	?	-4%	?	-24%	20µM*
Cc1ccc(-c2cc(C(=O)O)c3cc(Br)ccc3n2)s1	-12%	38%	·	11%	-2%	2%
CCc1ccc(N2CC(C(=O)OCc3csc(CC(=O)Nc4ccccc4C)n3)CC2=O)cc1 (configuration not stated)	-20%	-15%	10%	-12%	-15%	·
COc1ccc(C(C)=NNC(=O)c2cccc(S(=O)(=O)N3CCCC3)c2)cc1	-3%	-2%	-3%	30%	-2%	·
O=c1c2c(nc3cc(-c4cccc(F)c4)[nH]n13)CCC2	-13%	-8%	0%	44%	-7%	-18%
CC1=NN(c2ccc(Cl)cc2)C(=O)C1	-13%	-4%	-9%	2.5µM*	-8%	4%
COc1ccc(-c2nnc(SCC(=O)N(C)Cc3ccccc3)o2)cc1OC	-4%	·	·	60%	79µM*	-7%
